Measured values: PubChem BioAssay AID1085 (Emory University Molecular Libraries Screening Center, 2008)
In all, about 220,000 compounds went through this assay and about 930 (0.42%) were called active. The sample holds actives, similar compounds and a random draw of the others, so the mix is not that of the screen. No stated cut-off is given here; in the data, active means inhibition above about 50%; inactive means the rest.

These compounds were tested against Glycoprotein 42 (Epstein-Barr virus (strain AG876)) (UniProt Q1HVG2) (assay: EBV glycoprotein 42 binding blockers – biochemical, uHTS, fluorescence polarization, primary screen (AID 1085)). Details: Fluorescence polarization binding assay, mP read-out; stronger effect = higher value; tested at 21.74 µM.
Sequence of Glycoprotein 42 (Epstein-Barr virus (strain AG876)) (Q1HVG2 whole entry, looked up): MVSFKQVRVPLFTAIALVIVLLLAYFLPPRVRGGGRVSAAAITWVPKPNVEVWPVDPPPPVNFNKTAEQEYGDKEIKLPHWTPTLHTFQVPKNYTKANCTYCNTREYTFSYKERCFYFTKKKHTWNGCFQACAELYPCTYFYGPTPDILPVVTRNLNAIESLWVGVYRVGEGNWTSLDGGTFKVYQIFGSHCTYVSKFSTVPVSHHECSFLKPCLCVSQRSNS

SMILES | inhibition
O=C1NC(=O)N(c2ccccc2)C(=O)/C1=C/c1ccc([N+](=O)[O-])s1 | -9.65% (inactive)
Cc1cccc(N2C(=O)NC(=O)/C(=C\c3cnn(-c4ccccc4)c3)C2=O)c1 | -3.6% (inactive)
CN(C)CC1Oc2ccccc2OC1(O)c1ccccc1 (stereo not given) | -12% (inactive)
O=C1NC(=O)N(c2ccc(F)cc2)C(=O)/C1=C/c1ccc2c(c1)CCCN2Cc1ccccc1 | 187% (active)
O=c1[nH]c(=O)n(CCc2ccccc2)c(O)c1/C=N/N1CCOCC1 | -16.8% (inactive)
